# Only some compounds are listed: those with a hit (about 3.5% of all), similar ones and a draw of the others.
# FBW7 act = FBW7 E3 ligase activators, primary screen, biochemical, AlphaScreen, human; F-box/WD repeat-containing protein 7 (Homo sapiens), Q969H0; AlphaScreen FBW7–phospho-cyclin E peptide binding, activator screen; normalized activity (activation), % at 26.1 µM; hit rate 0.13% among 650,000; in the data active = normalized activity above about 1.9%;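 also: purified mutant Fbw7 with reduced substrate affinity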
# GPR151 activ = activators of human GPR151, primary screen, cell-based, PathHunter beta-arrestin, luminescence; G-protein coupled receptor 151 (Homo sapiens), Q8TDV0; PathHunter beta-arrestin GPR151 cells; activation, % at 11.2 µM; hit rate 1% among 650,000; AID 1508602, 2020; in the data active = activation above about 4.9%;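 also: 0% = median of compound wells and 100% = cells with positive control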
# TEAD-YAP block = TEAD-YAP interaction inhibition, primary screen, TEAD-YAP interaction inhibitor project, luminescence, HEK-TIYL cells. TEAD-Gal4/YAP UAS-luciferase luminescence. inhibition, % at 9.12 µM. hit rate 1.4% among 640,000. AID 1259422, 2018; in the data active = inhibition above about 32%;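 also: 0% = median of test compound wells and 100% = reference inhibitor wells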
# MITF primary = MITF inhibitors, primary screen, biochemical, AlphaScreen, human; Microphthalmia-associated transcription factor (Homo sapiens), O75030; AlphaScreen MITF homodimerization, bead proximity signal; inhibition, % at 2.6 µM; hit rate 0.91% among 650,000; AID 1259374, 2018; in the data active = inhibition above about 50%;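 also: 0% = vehicle wells with protein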
# GPR151 confirm = GPR151 activators, triplicate retest, confirmation, cell-based, PathHunter beta-arrestin, luminescence | 6,700 tested, under 10 active | AID 1508609, 2020 | activation, % at 11.2 µM | shares compounds with GPR151 activ | GPR151 PathHunter beta-arrestin cells, 90 min; % of EA-reagent control over plate median;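 active = mean percent activation across replicates above the confirmation screen cutoff of 4.91%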
# GPR119 ag = GPR119 activators in beta-arrestin cells, counter-screen for GPR151 activator project, cell-based, PathHunter beta-arrestin, luminescence, triplicate. 90 min; 0 = compound-well median, 100 = enzyme-acceptor control. hit rate 0.3% among 6,700. AID 1508611, 2020. activation, % at 11.2 µM. shares compounds with GPR151 activ;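 active = mean percent activation in the counterscreen above 29.09%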;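 also: counterscreen on off-target GPR119 to flag nonselective hits from the GPR151 activator screen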
# Active calls of the source: *; x = not tested or not shown.
SMILES,FBW7 act,GPR151 activ,TEAD-YAP block,MITF primary,GPR151 confirm,GPR119 ag
COCC1CCCCN1C(=O)CC1(c2ccccc2)CC(=O)N(CCc2ccccn2)C1=O (stereo not drawn),1,5.4*,-2,17,0,8
COc1ccc(Cn2ccn(Cc3ccc(F)cc3)c(=O)c2=O)cc1,1,13*,4,9,1,2
Cc1nnc(SCC(=O)N2c3ccccc3Sc3ccccc32)n1N,0,7.4*,9,8,0,-3
c1ccc(-c2ccnc(Nc3ccc(-n4cccn4)cc3)n2)cc1,0,-1,-44,1,x,x
O=C(CCC(=O)c1ccccc1)NCCOc1ccccc1,0,4,0,7,x,x
COc1ccc(NC(=O)C(=O)N/N=C/c2ccc(C(=O)O)cc2)c(OC)c1,0,-1,2,9,x,x
COC(=O)C1=C(C)NC(=O)NC1c1ccc(Cl)cc1 (stereo not drawn),0,0,12,2,x,x
C=CCN1C2=NCCCN2c2ccccc21,0,-1,6,1,x,x
COc1ccc(C2(C(=O)NCCc3nc(-c4ccncc4)n[nH]3)CCCCC2)cc1,0,0,11,18,x,x
CCOC(=O)CN1C(=O)COc2ccc(Cl)cc21,0,5.6*,0,-4,0,-6
CCOc1cc(/C=C2/C(=O)NN(c3cccc(C)c3)C2=O)cc([N+](=O)[O-])c1O,0,6.0*,2,10,1,1
CN1C(=O)[C@H]2CN(C(=O)c3ccccc3)CCN2C(=O)[C@@H]1Cc1ccccc1,0,5.3*,-11,9,0,12
CCC(=O)N(CCCN(C)C)c1nc(-c2ccc(Cl)cc2)cs1,0,6.0*,-3,-9,1,10
COC(=O)c1ccc(C)c(NS(=O)(=O)c2ccccc2)c1,0,0,6,-12,x,x
CCN(CC)CCCNCC(=O)Nc1cccc(F)c1,0,2,6,50,x,x
COc1ccc(C(=O)Nn2c(C3CC3)nc3cc(OC)c(OC)cc3c2=O)c(OC)c1,0,5.9*,1,2,0,-2
COC(=O)C1=C(NC(=O)c2ccccc2Br)CCS1,0,5.0*,1,0,0,11
CNC(=O)c1ccc(OC)c(S(=O)(=O)N2CCC(C)CC2)c1,1,5.4*,6,7,0,-7
COc1cccc(NC(=O)c2cc(=O)c3ccccc3o2)c1,0,4.9*,-40,1,0,1
CC(=O)Nc1c2ccc([N+](=O)[O-])cc2n2c(C)nc3ccc(Cl)cc3c12,1,-2,-2,-3,x,x
c1ccc2c(c1)nc(NCCCN1CCOCC1)c1nnnn12,0,-2,-8,7,x,x
CCc1c(-c2ccccc2)n(C2CCCCC2)c2nc3c(c(=O)n(C)c(=O)n3C)n12,0,-1,1,15,x,x
COc1ccc(CN2CCCC(C(=O)N3CCCC3)C2)cc1 (stereo not drawn),0,-2,-1,45,x,x
COc1cccc(Nc2nc(-c3ccc(OC)c(F)c3)cs2)c1,0,0,19,9,x,x
O=C(Nc1ccc(Cl)cc1)NC(C(=O)O)c1ccccc1 (stereo not drawn),0,-1,7,14,x,x
SMILES,FBW7 act,GPR151 activ,TEAD-YAP block,MITF primary,GPR151 confirm,GPR119 ag
Brc1ccc(Nc2cccnc2)nc1,0,11*,0,-2,1,4
O=C(O)c1cc(-c2ccc(F)cc2)nc2ccccc12,0,1,-17,-3,x,x
CCOC(=O)c1sc2nccc3c2c1N=CN3c1ccccc1,0,5.3*,-13,11,0,0
Cc1ccc2cc(CN(CC3CCCO3)C(=O)C3CCC3)c3nnnn3c2c1 (stereo not drawn),0,8.4*,12,4,4,8
N#Cc1c(N)nc2c(c1-c1ccsc1)CCCC2,0,5.0*,-1,-11,0,-2
O=C(Nc1ccc(S(=O)(=O)NCc2ccccc2)cc1)N1CCCC1,0,7.0*,1,1,0,15
Cc1ccc([N+](=O)[O-])cc1NC(=O)CC(C)(C)C,1,0,3,-11,x,x
O=C(C1c2ccccc2C(=O)N2CCc3ccccc3C12)N1CCN(C2CCCCC2)CC1 (stereo not drawn),0,12*,4,-2,0,-3
Cc1ccc(NC(=O)N2CCCC2C(=O)Nc2ccc(C)c(C)c2)cc1 (stereo not drawn),0,-1,0,-10,x,x
COc1ccc(N2CC(C(=O)NCCc3ccccc3)CC2=O)cc1 (stereo not drawn),0,0,-6,-56,x,x
O=C(c1ccco1)N1CCC(c2nc3c(nnn3Cc3ccccc3Cl)c(=O)[nH]2)CC1,1,5.7*,9,5,1,13
O=C(Oc1ccccc1[N+](=O)[O-])c1ccc(F)cc1,0,5.9*,6,9,1,-12
O=C(O)c1ccc(Cn2c(SCc3cc(=O)n4cc(Br)ccc4n3)nc3ccsc3c2=O)cc1,0,7.3*,-18,5,1,16
CN(C)c1ccc(/C=C/c2ccc([N+](=O)[O-])cc2)cc1,0,0,-6,11,x,x
Cc1nc2ccccn2c1C(=O)NCc1ccccc1,0,5,-5,-2,x,x
O=Cc1cccc(-c2ccc(NCCN3CCOCC3)nc2)c1,-1,5.2*,-58,14,0,-1
COC(=O)c1ccc(NC2SC(=O)N(Cc3ccc(C(=O)O)cc3)C2=O)cc1 (stereo not drawn),0,-1,7,-3,x,x
CCC(=O)N=c1sc2cc(F)cc(F)c2n1C,0,8.1*,2,12,0,-3
COc1ccc(/C=N\NC(=O)COc2c(C)cccc2C)cc1OC,0,9.9*,-4,2,0,13
OCc1ccccc1-c1cncc(-c2cccc(C(F)(F)F)c2)n1,0,-1,-4,8,x,x
O=C(CN1C(=O)COc2ccccc21)Nc1cccc(F)c1,0,5.2*,-7,11,0,8
O=C(N/N=C/c1cccc(O)c1)NC1CCCCC1,1,-3,-6,19,x,x
